# Compound activity as filed in PubChem BioAssay.
# MCF10A rereplic = induces DNA re-replication in MCF 10a normal breast cells. MCF 10A DNA re-replication, Hoechst nuclear intensity, 48 h. Potency, µM (series often up to 46.1 µM), without a hit: top-dose activity, positive = re-replication, hits mostly activators. 350,000 compounds, 2.9% hits. AID 624296; further: % of control where 0% means no effect; nearly all actives have a fitted effect of over 50% in size
# HT1080-NT tox = kills 2HG-producing HT-1080-NT fibrosarcoma cells. HT-1080-NT fibrosarcoma viability, CellTiter-Glo ATP luminescence, 48 h. Potency, µM (highest dose often 46.1 µM), for the others: at the top dose activity, negative = less viability, hits mostly cytotoxic. 360,000 compounds, 1.6% hits. AID 686970;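 further: NT is the 2HG producing partner of a matched IDH1 knockdown line; 0% = DMSO-treated cells and -100% = media-only wells without cells; nearly all actives have a fitted effect of over 55% in size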
#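 Luminescent CellTiter-Glo readout after 48 hours of compound exposure at 37 degrees C defined viability of HT-1080-NT cells. Activity was normalized to DMSO wells and cell-free media wells; concentration-response curves were fitted and assigned curve classes.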
# SW480 rereplic = inducers of DNA re-replication in SW480 colon cancer cells; SW480 DNA re-replication, Hoechst DNA content imaging, 48 h; Potency, µM (titrated, usually from 46.1 µM), inactives show at the top dose re-replication activation, usual class: activators; 340,000 compounds, 1.8% hits; further: % of control where 0% means no effect; nearly all actives have a fitted effect of over 55% in size
#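 SW480 cells exposed to compounds for 48 hr at 37 C, 5% CO2, then Hoechst-stained 40 min. Nuclear DNA content imaged by fluorescence scanning (405 nm excitation, 500-530 nm emission); re-replication scored as increased high-intensity nuclei.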
# HT1080 IDH1KD tx = toxicity to HT-1080 IDH1 knockdown cells (counter line). Potency, µM (highest dose often 46.1 µM), without a hit: at the top dose activity, negative = toxicity, usual class: cytotoxic. 360,000 compounds, 2% hits. HT-1080 IDH1 knockdown viability, ATP luminescence, 48 h. AID 686971;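 further: 0% = DMSO wells and -100% = cell-free medium wells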
#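 CellTiter-Glo luminescence after 48 h compound exposure at 37 degrees C of IDH1-knockdown HT-1080 cells in 5% FBS RPMI. %Activity scaled between DMSO wells and cell-free media wells, with curves fitted and assigned curve classes.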
# KB-3-1 cytotox = kills parental KB-3-1 adenocarcinoma cells; KB-3-1 viability, CellTiter-Glo ATP luminescence, 72 h; Potency, µM (top dose mostly 46.1 µM), most hits filed as cytotoxic; 400,000 compounds, 1.4% hits; further: on the % scale 0 is the no-effect control and ±100 the full control effect; nearly all actives have a fitted effect of over 60% in size
#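 Using CellTiter-Glo luminescence, growth of non-resistant KB-3-1 adenocarcinoma cells is assessed 72 h after pin-tool compound addition at 37 °C. Normalized responses across the concentration series yield fitted curves.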
# KB-V1 MDR tox = kills drug-selected multidrug resistant KB-V1 cells; Potency, µM (series often up to 46.1 µM), usual class: cytotoxic; AID 1347076; KB-V1 MDR cells viability, CellTiter-Glo, 72 h; 400,000 compounds, 3.4% hits; further: on the % scale 0 is the no-effect control and ±100 the full control effect; nearly all actives have a fitted effect of over 60% in size
#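 Following 72 h at 37 degrees C with compound, KB-V1 cell viability was read by CellTiter-Glo luminescence, medium being phenol-red-free DMEM plus 10% FBS; concentration-response parameters came from normalized, curve-fitted qHTS data.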
# Active calls of the source: *; i = inactive; ? = inconclusive; nt = no result shown; [ ] = remark or other dose. Shown are actives, neighbours in structure and some others; about 7.9% of the full set was active somewhere. The call rests on the fitted dose curve; in most records, active means well fitted curve in the direction sought with a large enough effect; inconclusive means small, poorly fitted or top-dose-only effect, or another doubt; inactive means no such curve, though single readings can be large; an effect the other way counts as inactive or inconclusive. Potency means the concentration at half of the fitted maximal effect.
SMILES,MCF10A rereplic,HT1080-NT tox,SW480 rereplic,HT1080 IDH1KD tx,KB-3-1 cytotox,KB-V1 MDR tox
Cc1ccc(CN2CCSc3ccc(C(=O)NCCCN4CCOCC4)cc32)cc1,?,-12%,-3%,?,i,i
CCCC1CCc2c(sc(N)c2C(N)=O)C1 (stereo not given),?,11%,0%,20%,i,16µM*
C#CCNC(=O)C[C@@H]1C[C@@]2(C(=O)OC)CCCCC=C2N(Cc2ccc(Cl)cc2Cl)C1=O,nt,-18%,nt,-26%,i,i
O=C(C1CCN(Cc2ccc(F)cc2)CC1)N(CCO)Cc1ccccc1,15%,9%,-31%,14%,i,i
COc1ccc(OC)c(NS(=O)(=O)c2ccc(Cl)s2)c1,?,?,?,?,?,16µM*
O=C(Nc1ccc(SC(F)F)cc1)c1ccc(F)cc1,0.82µM*,-9%,?,-3%,i,i
CCCCCOC(=O)c1[nH]c2c(c1C)C(=O)CC(c1ccco1)C2 (stereo not given),?,0.1µM*,0.12µM*,0.016µM*,?,0.0082µM*
N=C1S/C(=C\c2ccccc2F)C(=O)N1c1ccc(F)cc1,-6%,2%,-6%,3%,i,i
Cc1ccc(C(=O)NC(=S)N2CCN(c3cc(C)ccc3C)CC2)cc1,?,-10%,-6%,-16%,i,?
COc1cc([N+](=O)[O-])ccc1N/C=C/C(=O)c1cccs1,23%,4%[9.24 µM],-2%,?,5.2µM*,3.3µM*
Cc1cccc(C)c1-n1nnnc1C(c1ccccc1)N1CCN(C/C=C/c2ccccc2)CC1 (stereo not given),nt,?,nt,?,i,i
CC(/C=C/c1ccco1)=N\NC(=O)C(O)c1ccccc1 (stereo not given),23µM*,-9%,0%,-8%,i,i
Cc1ccc(CSC2=NS(=O)(=O)c3ccccc32)cc1,nt,nt,nt,nt,i,i
C[C@H](NC(=O)c1nc[nH]c1C(=O)N(C)CCO)c1ccccc1,nt,1%,nt,3%,i,i
CC(=O)Nc1ccc(OCC(O)CN2CCN(c3cc(Cl)ccc3C)CC2)cc1 (stereo not given),?,?,23%,?,?,4.1µM*
COc1cc2nc(/C=C/c3cc(OC)c(OC)c(OC)c3)sc2cc1SC,?,?,?,?,23µM*,10µM*
COc1cc(C2NC(=O)NC(C)=C2C(=O)OCc2ccc(C)cc2)cc(OC)c1OC (stereo not given),1%,6%,?,-20%,i,i
CC(=O)C1CCN(c2ncc(-c3cccc(N(C)C)c3)s2)CC1,nt,nt,nt,nt,i,i
CCN1CCN(c2ccc(S(=O)(=O)N3CCCCC3)cc2NC(=O)c2ccc([N+](=O)[O-])o2)CC1,?,-1%,7.3µM*,2%,?,?
COc1ccc(-c2n[nH]c(C)c2-c2cscn2)c(O)c1,5%,2%,1%,-2%,i,i
CCOc1ccc(NC(=NCc2ccc3c(c2)OCO3)SC2CC(=O)N(c3ccc(OCC)cc3)C2=O)cc1 (stereo not given),21µM*,?,16%,?,i,?
Cc1ccc(C)c(S(=O)(=O)N2CCCCC2CCNC(=O)C(=O)NCc2cccnc2)c1 (stereo not given),11%,-3%,?,-16%,i,?
Cc1sc2ccccc2[n+]1CCCCBr,nt,nt,nt,nt,i,i
CCOc1ccc(N2C(=O)/C(=C/c3ccccc3)N=C2SC)cc1,5.8µM*,10%,7%,9%,i,i
